Screening results (PubChem BioAssay)
This is a sample that favours compounds with a hit; in the whole collection about 8% have one here.
HCMV antiviral – inhibitors of human cytomegalovirus | actives 4.5% (n = 410,000) | AID 1259415 | activity change, negative = inhibition, % at 57.5 µM | HFF cells, HCMV-luciferase reporter, 72 h; stronger effect = lower value; in the data active means activity change below about -60%; inconclusive means no clear call, values can overlap the other calls; inactive means above about -39%; further: on the % scale 0 is the no-effect control and ±100 the full control effect
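Cell-based, HFFs, 1000 cells/well, 16 h 37C; cpds in DMSO + HCMV-luc, MOI 1 PFU/cell; 72 h 37C; OneGlo luminescence after 5 min RT; norm. to buffer vs Salinomycin 10uM.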
HCV inh – inhibitors of hepatitis C virus infection | Huh7.5.1 HCVcc-Cre infection, luciferase reporter, 44 h | Potency, µM (titrated, usually from 41.8 µM), inactives show at the top dose activity change, negative = inhibition, hits mostly inhibitors | actives 3.4% (n = 340,000); active means well fitted inhibition curve with a large enough effect; inconclusive means small, poorly fitted or top-dose-only effect, or another doubt; inactive means no such curve, though single readings can be large or run the other way; further: potency means the concentration at half of the fitted maximal effect; on the % scale 0 is the no-effect control and ±100 the full control effect
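Whole-lifecycle infectious HCVcc-Cre system; cells 1,000/well, compound then virus (~0.5 moi) added 4 h after plating, 44 h culture. Luciferase read 15 sec following 15 min substrate incubation, room temp.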
MARV entry inh – inhibitors of Marburg virus binding or cell entry; actives 1.8% (n = 300,000); Marburg virus pseudotyped entry inhibition, cell reporter; Potency, µM (series often up to 37.8 µM), inactives show top-dose activity change, negative = inhibition, hits mostly inhibitors; AID 540276; calls by dose curve; tested in HEK293 cells; further: potency means the concentration at half of the fitted maximal effect; on the % scale 0 is the no-effect control and ±100 the full control effect
SARS PLpro yeast – inhibitors of SARS-CoV papain-like protease in yeast; Potency, µM (titrated, usually from 32.9 µM), for inactives: at the highest dose activity, positive = growth rescue, hits mostly activators; actives 0.19% (n = 330,000); S. cerevisiae expressing SARS-CoV PLpro, growth rescue; calls by dose curve; further: potency means the concentration at half of the fitted maximal effect; 0% is about no effect; nearly all actives have a fitted effect of over 55% in size
FMDV antiviral – foot and mouth disease virus antiviral activity; Potency, µM (doses to about 57.9 µM), for the others: at the highest dose activity change, negative = inhibition, hits mostly inhibitors; actives 1.2% (n = 410,000); AID 1159524; FMDV antiviral cell-based qHTS; calls by dose curve; tested in HEK293T cells; further: read-out not given here; potency means the concentration at half of the fitted maximal effect; on the % scale 0 is the no-effect control and ±100 the full control effect; nearly all actives have a fitted effect of over 45% in size
Lassa entry inh – Lassa virus entry inhibition. AID 540256. Lassa virus pseudotype entry inhibition, cell reporter. actives 1.2% (n = 300,000). Potency, µM (titrated, usually from 37.9 µM), for the others: top-dose activity change, negative = inhibition, actives largely listed as inhibitors; calls by dose curve; tested in HEK293 cells; further: potency means the concentration at half of the fitted maximal effect; on the % scale 0 is the no-effect control and ±100 the full control effect; nearly all actives have a fitted effect of over 50% in size
The depositor's hits bear a star; [ ] = remark or other dose.

Screening CCCCOc1ccc(CNC(=O)c2cccc(NC(=O)N3CCSc4ncccc43)c2)cc1 returned HCMV antiviral 0.0, FMDV antiviral 22.4µM* and Lassa entry inh -14.8%[46.1 µM].
For CCOCCCNC(=O)C(NC(=O)c1ccc(NC(C)=O)cc1)c1ccc(Cl)cc1 (stereo unspecified) the results were HCMV antiviral -62.9*, HCV inh 0.2%, MARV entry inh 18.0%, SARS PLpro yeast 7.2%, FMDV antiviral 0.1% and Lassa entry inh -11.3%.
Screening COc1ccc(CCNC(=O)Cn2cc(S(=O)(=O)Cc3ccc(F)cc3)c3ccccc32)cc1OC returned HCMV antiviral 0.0, FMDV antiviral -18.9% and Lassa entry inh -8.1%[46.1 µM].
`COc1ccc2c(-c3ccc(S(N)(=O)=O)cc3)c(-c3ccc(S(C)(=O)=O)cc3)sc2c1` gave HCMV antiviral -26.9, HCV inh 25.1µM*, SARS PLpro yeast -2.8% and FMDV antiviral -4.7%.
COc1ccc(-c2ccc(C(=O)NCc3ccncc3)c3occc23)c(C)c1 was read as HCMV antiviral -91.1* and FMDV antiviral -19.4%.
For OC(c1ccc2c(c1)CN(Cc1ccc3nsnc3c1)CCO2)C1CCCCC1 (stereo unspecified) the results were FMDV antiviral -9.5%.
Screening Oc1ccc(/C=N/NC(=S)NC2CC3CCC2C3)cc1 (stereo unspecified) returned HCMV antiviral 30.7, HCV inh -25.9%, MARV entry inh inconclusive, SARS PLpro yeast 1.0%, FMDV antiviral 10.6% and Lassa entry inh 11.2µM*.
CCOc1ccc(CCNC(=O)c2ccc3c(c2)N(Cc2cccc(Cl)c2)C(=O)c2ccccc2S3(=O)=O)cc1OCC was read as HCMV antiviral -37.7, FMDV antiviral -7.6% and Lassa entry inh -17.9%[46.1 µM].
COc1cc(C(=O)OCc2cccc(S(=O)(=O)N3CCOCC3)c2)ccc1OCC(C)C was read as HCMV antiviral -5.8, HCV inh 10µM*, SARS PLpro yeast -8.2% and FMDV antiviral -3.4%.
For c1ccc(Cn2nnc3c(N4CCN(Cc5ccc6c(c5)OCO6)CC4)ncnc32)cc1 the results were HCMV antiviral -22.5, HCV inh 7.08µM*, MARV entry inh inconclusive, SARS PLpro yeast -2.8%, FMDV antiviral inconclusive and Lassa entry inh -13.5%.
`C[C@]12CCC3C(CC[C@H]4CCCC[C@]34C)C1CC[C@@]2(O)CNCCO` (stereo partly specified) gave HCMV antiviral -1.0, HCV inh 10µM*, MARV entry inh 1.5%, SARS PLpro yeast -1.0%, FMDV antiviral -17.2% and Lassa entry inh inconclusive.
For CC(C)CN1C(=O)c2ccc(C(=O)Nc3ccccn3)cc2C1=O the results were HCMV antiviral -10.5, HCV inh -0.9%, MARV entry inh 18.4%, SARS PLpro yeast -3.9%, FMDV antiviral 21.5% and Lassa entry inh 15.0%.
For COc1ccc(C(=O)NCC(=O)N/N=C/c2cn(C)c3ccccc23)cc1OC the results were HCMV antiviral 146.9, HCV inh -5.7%, MARV entry inh 2.8%[46.1 µM], SARS PLpro yeast 0.3%, FMDV antiviral -15.5% and Lassa entry inh -24.6%[46.1 µM].
`Clc1nc(Nc2ccc(N3CCOCC3)cc2)c2ccccc2n1` gave HCMV antiviral -71.7*, HCV inh inconclusive, MARV entry inh 16.5%[46.1 µM], SARS PLpro yeast 0.2%, FMDV antiviral inconclusive and Lassa entry inh -6.1%.
O=C(c1cccs1)N1C[C@@H](O)[C@@H](n2cc(C3CC3)nn2)C[C@@H]1c1ccccc1 was read as Lassa entry inh 8.4%[46.1 µM].
CCNC(=O)C1CCCN(c2nn3cc(-c4ccc(C)cc4)nc3s2)C1 (stereo unspecified) was read as HCMV antiviral inconclusive, FMDV antiviral 20µM* and Lassa entry inh 18.8%[46.1 µM].
For COc1ccc(CNC(=O)c2cccc3c(-c4cnn(C)c4)coc23)cc1OC the results were HCMV antiviral inconclusive and FMDV antiviral 15.8µM*.
COC(=O)c1[nH]c2ccc(F)cc2c1NC(=O)CCN1CCN(Cc2ccc3c(c2)OCO3)CC1 was read as HCMV antiviral -15.0, HCV inh inconclusive, MARV entry inh -0.9%, SARS PLpro yeast -1.7%, FMDV antiviral inconclusive and Lassa entry inh -15.4%.
Screening COC(=O)C(c1ccccc1)(c1cn(C)c2ccccc12)C(Nc1ccc(Cl)cc1)c1ccccc1 (stereo unspecified) returned HCMV antiviral -27.2.
Cc1ccc2[nH]c(-c3cccc(N)c3)cc2c1 was read as HCMV antiviral 114.0, HCV inh -15.2%, MARV entry inh inconclusive, SARS PLpro yeast -1.2%, FMDV antiviral 73.3% and Lassa entry inh -0.9%.
Screening c1ccc2c(c1)CSc1ccccc1C2C1=NCCN1 (stereo unspecified) returned HCMV antiviral -13.2, HCV inh -11.2%, MARV entry inh inconclusive, SARS PLpro yeast -1.6%, FMDV antiviral -2.2% and Lassa entry inh -15.9%.
Screening Cn1cc(C(=O)NCCc2ccccc2)c(=O)c2cc(S(=O)(=O)N3CCCCCC3)ccc21 returned HCMV antiviral 6.1, MARV entry inh 8.4%[46.1 µM], FMDV antiviral 9.8% and Lassa entry inh 7.3%[46.1 µM].
Screening O=C(Nc1ccc(N2CCCC2)cc1)c1cccc(-c2cc3ccccc3oc2=O)c1 returned HCMV antiviral -63.3*, HCV inh -3.9%, MARV entry inh inconclusive, SARS PLpro yeast -1.7%, FMDV antiviral 0.0% and Lassa entry inh inconclusive.
`COc1ccc(OCCN(C)C(=O)c2cccc(S(=O)(=O)N(C)c3ccccc3)c2)cc1` gave HCMV antiviral -15.3, HCV inh 14.1µM*, MARV entry inh -55.9%, SARS PLpro yeast -0.9%, FMDV antiviral -19.7% and Lassa entry inh -18.4%.
Screening CC1CCCCC1NC(=S)Nc1cccc(S(=O)(=O)N(C)C)c1 (stereo unspecified) returned HCMV antiviral -68.5*, HCV inh 3.4%, MARV entry inh 22.0%[46.1 µM], SARS PLpro yeast -1.0%, FMDV antiviral 9.0% and Lassa entry inh -3.4%.
`COc1ccc(NC(=O)Cn2cc(S(=O)(=O)N3CCC(C)CC3)c3ccccc3c2=O)cc1Cl` gave HCMV antiviral -8.8, MARV entry inh inconclusive, FMDV antiviral 18.1% and Lassa entry inh -14.8%[46.1 µM].
`COc1ccc(CCN(C)C(=O)c2cccc(S(=O)(=O)N3CCN(c4ccc(F)cc4)CC3)c2)cc1OC` gave HCMV antiviral inconclusive, HCV inh 2.82µM* and FMDV antiviral inconclusive.
`CC(Oc1ccc(Cl)cc1Cl)C(=O)N(C)c1ccccc1` (stereo unspecified) gave HCMV antiviral -67.2*, HCV inh 0.1%, SARS PLpro yeast -1.0% and FMDV antiviral 1.5%.
For Cc1ccc(S(=O)Cc2ccc(C(=O)NCc3ccc(OC(C)C)cc3)o2)cc1 (stereo unspecified) the results were HCMV antiviral -18.8, FMDV antiviral -16.4% and Lassa entry inh inconclusive.
COc1cc(OC)c(OC)cc1CN1CCN(Cc2cccn2C)CC1 was read as HCMV antiviral 16.6, HCV inh -7.8%, MARV entry inh 20.6µM*, SARS PLpro yeast 6.9%, FMDV antiviral -5.9% and Lassa entry inh -0.5%.
For COCCNCC(O)CON=C1c2ccccc2-c2ccccc21 (stereo unspecified) the results were HCMV antiviral -1.7, HCV inh -10.3%, MARV entry inh inconclusive, SARS PLpro yeast -5.7%, FMDV antiviral -15.4% and Lassa entry inh inconclusive.
